{
  "source": "PubChem BioAssay (Tox21)",
  "note": "Values joined by “and” are separate entries in the source; they are usually repeats but may differ in a detail not shown here. Identical values can stand only once. Records with an inconclusive call do not appear. Where a call stands in place of a potency, no number is given. Some structures have more than one record in an assay (separate samples or runs), and their calls can disagree. Active and inactive are the calls of the source. The call rests on the fitted dose curve; in most records, active means well fitted cell-killing curve with a large enough effect in the repeat runs; inconclusive means weak or mixed curves, or effect the other way; inactive means no such curve, though single readings can be large or run the other way. Potency means the concentration at half of the fitted maximal effect.",
  "data": [
    {"assay": "qHTS assay to identify small molecule antagonists of the sonic hedgehog signaling (Shh) pathway - cell viability counter screen (AID 1259367); further: nearly all actives have a fitted effect of over 55% in size", "conditions": "NIH/3T3 Gli1-Luc viability, CellTiter-Fluor, 24 h; series mostly up to 92.4 µM", "text": "National Center for Advancing Translational Sciences [NCATS]\nNIH Chemical Genomics Center [NCGC]\nU.S. Environmental Protection Agency [EPA]\nNational Institutes of Environmental Health Sciences [NIEHS]\nNational Toxicology Program [NTP]\nU.S. Food and Drug Administration [FDA]\nThe sonic hedgehog (Shh) pathway is essential for normal embryonic development. Dysregulation of the Shh pathway can cause severe developmental defects in organs. Therefore chemicals that interfere with the pathway are potential developmental toxicants. A cell line designated 3T3Gli1-Luc (DMB/OARSA/CFSAN/FDA, Laurel, MD), a NIH/3T3 derived clone containing stably integrated Gli1-Luc reporter is used to detect chemical interference of the Shh pathway, by changes in the expression of the firefly Luc gene under the control of the Gli1 transcriptional response element. This cell line was used to screen Tox21 libraries for identifying and prioritizing the potential developmental toxicants that interfere Shh pathway. Conditioned medium-stimulated mode was used to screen for chemicals inhibiting Shh signaling. The cytotoxicity of the compounds was tested in parallel by measuring the cell viability using CellTiter-Fluor assay system (Promega, Madison, WI) in the same wells.\nTox21 Assay Protocol Summary:\n3T3 Gli1-Luc cells were dispensed at 2,000 per well in 5uL of culture medium into white solid bottom 1536-well plates (Greiner Bio-One, Monroe, NC) using a Multidrop Combi (Thermo Scientific, Waltham, MA) dispenser. The assay plates were incubated at 37 C and 5% CO2 for 4hr, and then 23nL of compounds dissolved in DMSO and positive control were transferred using a Pintool station (Wako, San Diego, CA). The compound transfer was followed by the addition of 1ul conditioned medium or assay buffer using two separate tips of Flying Reagent Dispenser (FRD, Aurora Discovery, San Diego, CA). The assay plates were incubated at 37C and 5% CO2 for 24hr. For viability read, after 23hr of compound treatment, 1uL of CellTiter-Fluor reagent (Promega Corporation, Madison, WI) was added to each well of the assay plates using Flying Reagent Dispenser (FRD, Aurora Discovery, San Diego, CA) and incubated the assay plates at 37C for 1hr. The fluorescence signal was quantified using a ViewLux plate reader (Perkin Elmer, Shelton, CT).", "values": [
      {"smiles": "C[N+](C)(C)CCO", "Potency": "inactive"},
      {"smiles": "Cc1ccc(S(=O)(=O)NCl)cc1", "Potency": "inactive"},
      {"smiles": "CC(=O)OC(C)C", "Potency": "inactive"},
      {"smiles": "[Na+]", "Potency": "inactive"},
      {"smiles": "CCCN1C=CN(C)C1", "Potency": "inactive"},
      {"smiles": "C=CC(=O)OCCCC", "Potency": "inactive"},
      {"smiles": "NCCOCCO", "Potency": "inactive"},
      {"smiles": "CCc1cccc2c3c([nH]c12)C(CC)(CC(=O)O)OCC3", "note": "(stereo not given)", "Potency": "inactive"},
      {"smiles": "O=C(O)c1cc(=O)[nH]c(=O)[nH]1", "Potency": "inactive and 16.8 µM (active)"},
      {"smiles": "CCCCCCCCCCCCCO", "Potency": "inactive"},
      {"smiles": "Cc1ccc(S(=O)(=O)O)cc1C", "Potency": "inactive"},
      {"smiles": "COc1ccc(-c2coc3cc(O)cc(O)c3c2=O)cc1", "Potency": "inactive"},
      {"smiles": "CC(=O)[C@@]1(O)CC[C@H]2[C@@H]3C[C@H](C)C4=CC(=O)C=C[C@]4(C)[C@@]3(F)[C@@H](O)C[C@@]21C", "Potency": "inactive"},
      {"smiles": "CCCCCCCCCCCCO", "Potency": "inactive"},
      {"smiles": "CNC[C@H](O)c1ccc(O)c(O)c1", "viability change, negative = cytotoxic": "-0.782% [at 19 µM] (inactive)"},
      {"smiles": "CCC(=O)O[C@H]1[C@H](O[C@@H]2[C@@H](C)[C@H](O[C@H]3C[C@@](C)(OC)[C@@H](O)[C@H](C)O3)[C@@H](C)C(=O)O[C@H](CC)[C@@](C)(O)[C@H](O)[C@@H](C)C(=O)[C@H](C)C[C@@]2(C)O)O[C@H](C)C[C@@H]1N(C)C", "Potency": "14.4 µM (active)"},
      {"smiles": "Nc1cc(Cl)c(N)c(Cl)c1", "Potency": "inactive"},
      {"smiles": "CN1CCOCC1", "Potency": "inactive"},
      {"smiles": "Cc1ccc(C(C)(C)C)cc1", "Potency": "inactive"},
      {"smiles": "O=Cc1ccccc1C=O", "Potency": "54.5 µM (active) and inactive"},
      {"smiles": "C=CCCCCCCCCCC", "Potency": "inactive"},
      {"smiles": "NC[C@H](O)c1ccc(O)c(O)c1", "Potency": "inactive"},
      {"smiles": "C=C[C@@]1(C)CC(=O)[C@]2(O)[C@@]3(C)[C@@H](O)CCC(C)(C)[C@@H]3[C@H](O)[C@H](OC(C)=O)[C@@]2(C)O1", "Potency": "inactive"},
      {"smiles": "CC(C)=CCO", "Potency": "inactive"},
      {"smiles": "CCOC(=O)C(C)Oc1ccc(Oc2cnc3cc(Cl)ccc3n2)cc1", "note": "(stereo not given)", "Potency": "inactive"},
      {"smiles": "CCC/C=C/C=O", "Potency": "inactive"},
      {"smiles": "CC(=O)Oc1c(C)c(C)c2c(c1C)CC[C@@](C)(CCC[C@H](C)CCC[C@H](C)CCCC(C)C)O2", "Potency": "inactive"},
      {"smiles": "Cc1cccc(Nc2ccccc2C(=O)O)c1C", "Potency": "inactive"},
      {"smiles": "C=CCOC(=O)C(=C)C", "Potency": "inactive"},
      {"smiles": "CC/C=C\\C/C=C\\C/C=C\\CCCCCCCC(=O)O", "Potency": "inactive"},
      {"smiles": "CCCCCCCC/C=C\\CCCCCCCC(=O)O", "Potency": "inactive"},
      {"smiles": "O=C1OC2(c3ccccc31)c1cc(I)c(O)c(I)c1Oc1c2cc(I)c(O)c1I", "Potency": "15.5 µM (active) [middle of 4 runs]"},
      {"smiles": "O=S1(=O)CCCO1", "Potency": "inactive"},
      {"smiles": "CC1(C)OC(=O)NC1=O", "Potency": "inactive"},
      {"smiles": "CC(=O)O[C@]1(C(C)=O)CC[C@H]2[C@@H]3C=C(C)C4=CC(=O)CC[C@]4(C)[C@H]3CC[C@@]21C", "Potency": "inactive"},
      {"smiles": "Clc1ccc(Sc2cc(Cl)c(Cl)cc2Cl)cc1", "Potency": "inactive"},
      {"smiles": "CC/C(=C(/CC)c1ccc(O)cc1)c1ccc(O)cc1", "Potency": "inactive"},
      {"smiles": "O=C(O)c1ccc(O)cc1", "Potency": "inactive"},
      {"smiles": "CCCCCCC(C)O", "note": "(stereo not given)", "Potency": "inactive"},
      {"smiles": "FC(F)(F)C(Cl)Br", "note": "(stereo not given)", "Potency": "inactive"}
    ]}
  ]
}
